We go through 5 compounds from PubChem BioAssay.

Assay [1] can be described thus: small molecules captured by biotinylated probe aFSTL3 – biochemical, small-molecule microarray, fluorescence 635/667, stem cell growth factor project, primary screen (AID 1064).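 Also: measures binding of the biotinylated anti-FSTL3 antibody to printed compounds.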 The conditions noted are these: higher = more signal.
Assay [2] is described as follows: binders from COS7 lysate, DM2A8 probe, primary screen, torsin A project, cell lysate, small-molecule microarray, fluorescence 635/667 (AID 1065). The conditions noted are these: higher = more signal, COS7 lysate expressing mutant human TOR1A.
Assay [3] in a line: small molecules captured by biotinylated probe aFGF2 – biochemical, small-molecule microarray, fluorescence 635/667, stem cell growth factor project, primary screen (AID 1067).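 Also: measures binding of biotinylated aFGF2 protein to printed compounds on slides; z-score merges feature fluorescence and signal-to-noise across triplicate slides.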 The conditions noted are these: higher = more signal.
Assay [4] is described as follows: small molecules captured by biotinylated probe aFGF10 – biochemical, small-molecule microarray, fluorescence 635/667, stem cell growth factor project, primary screen (AID 1071).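 Also: score merges 667 nm spot intensity and signal to noise from triplicate slides.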 As to conditions: higher = more signal.
Assay [5] deals with Neurogenic locus notch homolog protein 2 (Homo sapiens) (UniProt Q04721). The assay is described as follows: small molecules binding Notch2 protein – biochemical, small-molecule microarray, 635 nm fluorescence, stem cell growth factors, primary screen (AID 1073). The conditions noted are these: higher = more signal.
Neurogenic locus notch homolog protein 2 (Homo sapiens), sequence (Q04721 whole entry, looked up, canonical isoform): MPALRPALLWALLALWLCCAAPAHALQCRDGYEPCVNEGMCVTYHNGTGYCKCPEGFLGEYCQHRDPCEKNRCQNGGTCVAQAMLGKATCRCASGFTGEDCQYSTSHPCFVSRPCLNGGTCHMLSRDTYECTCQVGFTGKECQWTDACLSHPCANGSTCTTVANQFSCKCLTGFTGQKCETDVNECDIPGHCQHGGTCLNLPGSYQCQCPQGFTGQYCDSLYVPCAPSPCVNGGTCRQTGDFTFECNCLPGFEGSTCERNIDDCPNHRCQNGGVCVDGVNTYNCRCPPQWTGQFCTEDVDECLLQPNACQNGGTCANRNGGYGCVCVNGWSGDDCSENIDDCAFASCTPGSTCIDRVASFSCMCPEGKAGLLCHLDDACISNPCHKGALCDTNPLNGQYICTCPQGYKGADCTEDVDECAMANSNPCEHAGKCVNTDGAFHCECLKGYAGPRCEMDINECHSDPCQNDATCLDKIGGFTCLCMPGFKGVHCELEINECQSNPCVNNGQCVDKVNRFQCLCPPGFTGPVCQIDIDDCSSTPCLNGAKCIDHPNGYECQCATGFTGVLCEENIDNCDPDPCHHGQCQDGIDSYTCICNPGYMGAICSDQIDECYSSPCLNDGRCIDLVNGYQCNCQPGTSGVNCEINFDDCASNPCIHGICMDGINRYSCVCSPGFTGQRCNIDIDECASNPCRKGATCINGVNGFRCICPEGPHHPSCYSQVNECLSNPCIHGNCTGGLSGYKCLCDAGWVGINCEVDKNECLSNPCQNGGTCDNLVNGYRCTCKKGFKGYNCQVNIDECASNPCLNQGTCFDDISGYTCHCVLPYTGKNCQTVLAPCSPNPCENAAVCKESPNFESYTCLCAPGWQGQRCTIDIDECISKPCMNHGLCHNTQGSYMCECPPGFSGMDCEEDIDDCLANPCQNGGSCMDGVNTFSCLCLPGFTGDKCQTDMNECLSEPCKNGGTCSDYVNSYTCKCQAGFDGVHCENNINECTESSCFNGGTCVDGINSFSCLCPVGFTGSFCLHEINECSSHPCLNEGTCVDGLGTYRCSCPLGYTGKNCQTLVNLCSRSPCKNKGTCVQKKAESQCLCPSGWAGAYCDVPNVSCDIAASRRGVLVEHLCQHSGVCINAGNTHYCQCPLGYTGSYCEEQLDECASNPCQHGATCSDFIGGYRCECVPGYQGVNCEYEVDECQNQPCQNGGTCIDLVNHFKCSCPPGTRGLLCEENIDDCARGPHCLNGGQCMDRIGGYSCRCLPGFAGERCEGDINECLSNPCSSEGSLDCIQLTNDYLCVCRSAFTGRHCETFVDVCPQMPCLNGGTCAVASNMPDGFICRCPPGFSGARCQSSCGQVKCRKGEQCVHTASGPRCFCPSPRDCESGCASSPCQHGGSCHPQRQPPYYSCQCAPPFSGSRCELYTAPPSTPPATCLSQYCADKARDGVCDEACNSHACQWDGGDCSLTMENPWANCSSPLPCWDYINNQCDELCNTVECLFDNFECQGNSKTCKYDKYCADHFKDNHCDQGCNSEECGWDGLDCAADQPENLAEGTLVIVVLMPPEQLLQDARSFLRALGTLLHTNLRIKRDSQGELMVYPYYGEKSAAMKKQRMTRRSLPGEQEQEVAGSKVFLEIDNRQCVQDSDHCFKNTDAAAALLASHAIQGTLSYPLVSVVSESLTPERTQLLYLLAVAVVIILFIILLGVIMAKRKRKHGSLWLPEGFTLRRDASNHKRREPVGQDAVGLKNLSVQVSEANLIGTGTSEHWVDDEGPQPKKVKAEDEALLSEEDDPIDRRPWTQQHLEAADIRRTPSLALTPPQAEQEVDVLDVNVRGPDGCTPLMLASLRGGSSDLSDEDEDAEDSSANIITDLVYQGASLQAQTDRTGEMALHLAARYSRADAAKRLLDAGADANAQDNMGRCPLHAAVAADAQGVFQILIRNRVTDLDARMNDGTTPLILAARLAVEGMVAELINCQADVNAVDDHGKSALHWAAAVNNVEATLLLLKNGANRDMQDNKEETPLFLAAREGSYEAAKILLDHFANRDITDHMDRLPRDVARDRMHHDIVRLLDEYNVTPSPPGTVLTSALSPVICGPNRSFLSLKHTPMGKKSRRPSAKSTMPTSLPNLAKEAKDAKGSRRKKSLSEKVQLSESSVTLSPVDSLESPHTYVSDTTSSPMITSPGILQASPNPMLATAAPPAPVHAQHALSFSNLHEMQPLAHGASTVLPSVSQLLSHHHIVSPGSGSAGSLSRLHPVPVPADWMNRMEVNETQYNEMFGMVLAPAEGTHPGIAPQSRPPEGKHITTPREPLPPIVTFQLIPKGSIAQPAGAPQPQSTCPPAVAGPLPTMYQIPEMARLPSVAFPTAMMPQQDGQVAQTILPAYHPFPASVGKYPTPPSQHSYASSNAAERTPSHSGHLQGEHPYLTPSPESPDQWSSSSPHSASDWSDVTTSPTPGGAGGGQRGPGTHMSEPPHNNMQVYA
The target in assay [6] is Pro-neuregulin-1, membrane-bound isoform (Homo sapiens) (UniProt Q02297). Nature of the assay: small molecules binding neuregulin-1 protein – biochemical, small-molecule microarray, fluorescence 635/667, psychiatric disease protein project, primary screen (AID 1075).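 Also: score combines 667 nm spot fluorescence with signal to noise.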 The conditions noted are these: NRG1 binding, 635 nm fluorescence, higher = more signal.
Assay [7] relates to Neuregulin-1 EGF-like domain. Nature of the assay: small molecules binding NRG1 EGF domain – biochemical, small-molecule microarray, 635 nm fluorescence, primary screen (AID 1081).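 Also: binding of the protein to compounds printed on small-molecule microarray slides.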 As to conditions: higher = more signal.
A short description of assay [8]: FRG1 expression reporter modulators in myotubes – cell-based, C2C12 myotubes, firefly/Renilla luciferase, luminescence, FRG1 inhibition for FSHD, primary screen (AID 1084). As to conditions: FRG1 promoter luciferase, higher = more signal, called active from +8 up or from −8 down.
A short description of assay [9]: small molecules captured by biotinylated probe aFST – biochemical, small-molecule microarray, fluorescence 635/667, stem cell growth factor project, primary screen (AID 1086).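 Also: score merges 667 nm fluorescence with signal-to-noise of each printed compound spot.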 As to conditions: higher = more signal.
Assay [10] is described as follows: binders of probe aHhip on microarray, primary screen, stem cell growth factor project, biochemical, small-molecule microarray, fluorescence 635/667 (AID 1087).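 Also: score merges spot fluorescence at 667nm with spot signal to noise ratio.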 As to conditions: higher = more signal.
The test system of assay [11] is PRMT1 (protein arginine N-methyltransferase 1). Nature of the assay: small molecules binding arginine methyltransferase PRMT1 – biochemical, small-molecule microarray, 635 nm fluorescence, primary screen (AID 1088).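 Also: binding of Prmt1 protein to compounds spotted on small-molecule microarray slides.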 The conditions noted are these: higher = more signal.
Assay [12] is described as follows: growth effects on S. cerevisiae YJM789 – YJM789 clinical isolate, OD600, 24 h, basal, primary screen (AID 1089).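 Also: growth of clinical yeast isolate S. cerevisiae YJM 789 seeded 1000 cells per well; test concentration not given here.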 As to conditions: higher = more signal, called active from +8 up or from −8 down.
A short description of assay [13]: S. pombe growth modifiers, basal conditions – strain 972, OD600, 24 h, no modulator, primary screen (AID 1090).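 Also: basal condition with compound alone and no growth modifier present; test concentration not given here.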 The conditions noted are these: S. pombe 972 growth, higher = more signal, called active from +8 up or from −8 down.
Assay [14] is described as follows: budding yeast growth modifiers under rapamycin – strain BY4716, OD600, 96 h, primary screen (AID 1091). Also: test concentration not given here. As to conditions: S. cerevisiae BY4716 + rapamycin, higher = more signal, called active from +8 up or from −8 down.
For assay [15], the target named is Torsin-1A-interacting protein 2 (Homo sapiens) (UniProt Q8NFQ8). The assay is described as follows: small molecules binding lysate-expressed LULL1 – cell lysate, human LULL1 lysate, 635/667 nm fluorescence, primary screen (AID 1092).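 Also: score merges per-feature 667 nm fluorescence with signal-to-noise.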 As to conditions: small-molecule microarray, hLULL1 lysate binding, 635 nm fluorescence; higher = more signal.
Assay [16] can be described thus: optical density change of DRC41 E. coli – strain DRC41, OD650, 24 h, E. coli filamentation project, primary screen (AID 1093).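 Also: MC1000 strain lacking acrAB efflux and sulA so SOS filamentation is blocked; test concentration not given here.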 The conditions noted are these: E. coli DRC41 growth, higher = more signal, called active from +8 up or from −8 down.
Assay [17] can be described thus: probe aLefty2 binding to arrayed compounds – biochemical, biotinylated probe, 635/667 nm fluorescence, primary screen (AID 1094).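 Also: score merges spot fluorescence near 667 nm with spot signal-to-noise ratio.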 As to conditions: small-molecule microarray, higher = more signal.
Assay [18] has as its system Noggin (protein binding on small-molecule microarray). Nature of the assay: small molecules binding Noggin protein – biochemical, 635/667 nm fluorescence, primary screen (AID 1095).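 Also: score merges 667 nm feature fluorescence with signal to noise over triplicate slides.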 As to conditions: 635 nm fluorescence, higher = more signal.
For assay [19], the target named is Neurogenic locus notch homolog protein 3 (Homo sapiens) (UniProt Q9UM47). The assay is described as follows: small molecules binding NOTCH3 protein – biochemical, 635/667 nm fluorescence, primary screen (AID 1096). The conditions noted are these: small-molecule microarray, 635 nm fluorescence, higher = more signal.
Neurogenic locus notch homolog protein 3 (Homo sapiens), sequence (Q9UM47 whole entry, looked up): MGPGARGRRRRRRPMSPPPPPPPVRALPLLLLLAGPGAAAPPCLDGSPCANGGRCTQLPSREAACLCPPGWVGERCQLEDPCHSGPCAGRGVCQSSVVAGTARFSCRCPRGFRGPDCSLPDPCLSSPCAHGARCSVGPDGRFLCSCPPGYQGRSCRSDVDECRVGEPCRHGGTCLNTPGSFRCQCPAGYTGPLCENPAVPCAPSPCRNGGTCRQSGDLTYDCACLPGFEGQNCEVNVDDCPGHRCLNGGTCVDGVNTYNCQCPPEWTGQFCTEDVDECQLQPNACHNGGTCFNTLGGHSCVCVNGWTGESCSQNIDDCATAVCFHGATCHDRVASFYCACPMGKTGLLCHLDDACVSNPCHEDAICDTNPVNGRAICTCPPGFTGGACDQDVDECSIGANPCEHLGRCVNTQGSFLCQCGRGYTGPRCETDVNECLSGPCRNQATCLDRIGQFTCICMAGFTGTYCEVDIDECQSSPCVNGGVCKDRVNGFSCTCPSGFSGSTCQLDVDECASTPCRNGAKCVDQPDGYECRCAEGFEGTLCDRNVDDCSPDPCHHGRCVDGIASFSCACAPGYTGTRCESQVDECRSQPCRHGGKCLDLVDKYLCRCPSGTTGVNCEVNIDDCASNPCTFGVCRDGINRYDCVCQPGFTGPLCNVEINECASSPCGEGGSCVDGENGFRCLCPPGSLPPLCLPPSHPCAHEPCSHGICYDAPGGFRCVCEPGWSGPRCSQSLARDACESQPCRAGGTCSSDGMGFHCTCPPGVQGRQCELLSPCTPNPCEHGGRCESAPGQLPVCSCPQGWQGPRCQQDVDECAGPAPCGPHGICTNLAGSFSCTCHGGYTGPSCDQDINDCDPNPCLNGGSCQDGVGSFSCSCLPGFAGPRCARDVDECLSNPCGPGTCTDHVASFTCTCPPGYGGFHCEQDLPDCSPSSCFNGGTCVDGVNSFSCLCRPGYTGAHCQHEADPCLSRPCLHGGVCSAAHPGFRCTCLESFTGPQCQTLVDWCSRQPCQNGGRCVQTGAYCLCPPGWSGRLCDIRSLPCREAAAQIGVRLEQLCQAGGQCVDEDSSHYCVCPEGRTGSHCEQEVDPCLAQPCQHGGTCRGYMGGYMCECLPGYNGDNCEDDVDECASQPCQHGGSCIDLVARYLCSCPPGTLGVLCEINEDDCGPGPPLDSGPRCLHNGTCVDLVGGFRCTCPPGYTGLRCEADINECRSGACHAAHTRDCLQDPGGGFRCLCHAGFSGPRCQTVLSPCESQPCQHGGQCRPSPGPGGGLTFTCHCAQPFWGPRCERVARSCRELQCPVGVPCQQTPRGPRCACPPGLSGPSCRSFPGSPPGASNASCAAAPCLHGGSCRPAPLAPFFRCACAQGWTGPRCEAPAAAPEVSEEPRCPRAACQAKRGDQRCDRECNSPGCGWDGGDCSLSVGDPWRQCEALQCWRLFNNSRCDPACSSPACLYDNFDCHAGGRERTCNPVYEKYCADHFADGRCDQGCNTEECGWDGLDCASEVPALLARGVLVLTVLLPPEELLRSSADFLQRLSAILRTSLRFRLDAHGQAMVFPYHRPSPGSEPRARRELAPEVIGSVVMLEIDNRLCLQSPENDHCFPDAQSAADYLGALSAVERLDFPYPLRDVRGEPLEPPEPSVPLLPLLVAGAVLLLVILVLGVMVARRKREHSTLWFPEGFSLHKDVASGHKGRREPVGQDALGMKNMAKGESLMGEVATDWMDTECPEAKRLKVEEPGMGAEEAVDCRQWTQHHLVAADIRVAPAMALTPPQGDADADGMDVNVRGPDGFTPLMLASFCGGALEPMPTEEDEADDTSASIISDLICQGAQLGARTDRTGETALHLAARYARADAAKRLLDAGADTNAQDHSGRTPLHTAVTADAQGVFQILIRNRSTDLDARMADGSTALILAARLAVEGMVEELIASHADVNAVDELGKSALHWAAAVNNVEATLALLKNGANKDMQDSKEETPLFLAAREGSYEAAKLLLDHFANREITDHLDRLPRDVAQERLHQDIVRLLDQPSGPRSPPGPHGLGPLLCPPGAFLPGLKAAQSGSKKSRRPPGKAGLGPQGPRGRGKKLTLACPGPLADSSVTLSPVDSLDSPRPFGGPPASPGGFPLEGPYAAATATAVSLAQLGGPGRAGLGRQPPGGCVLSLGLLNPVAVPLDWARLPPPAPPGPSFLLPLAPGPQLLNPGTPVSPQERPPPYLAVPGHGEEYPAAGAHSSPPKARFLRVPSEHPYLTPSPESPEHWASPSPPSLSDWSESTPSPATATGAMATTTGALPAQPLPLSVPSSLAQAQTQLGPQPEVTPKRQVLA
Assay [20] can be described thus: probe aEGFR binding to arrayed compounds – biochemical, biotinylated probe, 635/667 nm fluorescence, primary screen (AID 1097).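 Also: probe is a biotinylated anti-EGFR antibody binding compounds printed on slides; score combines fluorescence near 667 nm and signal to noise of each spot.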 As to conditions: small-molecule microarray, higher = more signal.

Activity calls are given as the source filed them.

In the case of `C=CCN1C(=O)[C@@]2(Cc3ccccc3)N=C(c3ccc(OCCCO)cc3)O[C@H]2c2ccccc21`, the composite z-score in assay [1] was 1.02; in assay [2] it was 0.22; in assay [3], 0.0714; in [4], 0.0096; in assay [5], 0.895; in assay [6], 0.14. Also, the composite z-score is 1.14 in [7]; 0.691 in assay [9]; -0.132 in [10]; 1.36 in [11]; 2.77 in assay [15]; 0.44 in [17]. Moreover, the composite z-score in assay [18] is 0.293; in assay [19] it was 1.08; in assay [20], 0.031. Further, the z-score in [8] is -2.86 (inactive); in assay [12], -0.772 (inactive); in assay [13], -5.06 (inactive); in assay [14], 1.63 (inactive); in assay [16] it was 0.612 (inactive).

In the case of `CCCC[C@H]1OB(O)C[C@H]2C1=C(COC)C[C@H]1C(=O)N(Cc3ccccc3)C(=O)[C@H]12`, the composite z-score in assay [1] was -0.193; in [2], 0.323; in assay [3] it was 0.0644; in assay [4], 0.3; in assay [5], 0.908; in assay [6] it was 0.173. Moreover, the composite z-score was -0.334 in [7]; 0.633 in assay [9]; 0.124 in [10]; -0.0448 in assay [11]; 0.58 in assay [15]; -0.113 in assay [17]. The values for the composite z-score in assay [18], in assay [19] and in assay [20] were 0.321, 0.75 and -0.0958, respectively. The z-score in assay [8] is -0.788 (inactive); in assay [12], -0.776 (inactive); in assay [13], -1.69 (inactive); in assay [14], -1.69 (inactive); in assay [16], 2.71 (inactive).

Take `COCCOC(=O)N1C(=O)[C@@]2(c3cc(C#CCNC(N)=O)ccc31)[C@H](C(=O)N1CCCCCCC1)[C@H]1C(=O)O[C@H](c3ccccc3)[C@H](c3ccccc3)N1[C@@H]2c1ccccc1OCCO`: the composite z-score in assay [1] stood at 2.42; in assay [2], 0.288; in assay [3], 0.129; in assay [4], 0.452; in [5] it was 1.38; in assay [6], 1.03. The composite z-score was 1.05 in [7]; 1.29 in [9]; 0.851 in assay [10]; 1.2 in assay [11]; 2.05 in assay [15]; 0.957 in [17]. Moreover, the composite z-score in assay [18] came out at 0.601; in assay [19], 1.04; in [20], 0.295. Besides, the z-score in assay [8] is -0.556 (inactive); in assay [12], 1.42 (inactive); in assay [13], -0.922 (inactive); in assay [14], 3.58 (inactive); in assay [16] it was -0.698 (inactive).

Take `O=C(CS)NCCCCCNC(=O)[C@H]1C[C@H]2C(=O)N3CCC[C@H]3C(=O)N2[C@H]1c1ccc(O)cc1`: the composite z-score is 0.305 in assay [1]; 0.0424 in assay [2]; -0.0363 in assay [3]; -0.267 in [4]; -0.231 in [5]; 0.873 in [6]. Also, the composite z-score is 1.25 in assay [7]; -0.339 in [9]; 0.0274 in [10]; -0.183 in assay [11]; 0.0874 in assay [15]; -0.0961 in assay [17]. The composite z-score in [18] is 0.0529; in assay [19], -1.17; in [20], -0.184. In addition, the z-score is 0.393 (inactive) in [8]; -0.0414 (inactive) in [12]; -1.25 (inactive) in assay [13]; 0.0236 (inactive) in assay [14]; 1.62 (inactive) in [16].

In the case of `CO[C@H]1COC(=O)[C@H](CCSC)NC(=O)CC=C[C@@H](C)COC(=O)[C@@H](OCc2ccccc2)C=C[C@@H]1C`, the composite z-score is -0.929 in assay [1]; 2.45 in assay [2]; -0.294 in [3]; -0.226 in [4]; -0.206 in assay [5]; -0.37 in [6]. The composite z-score is 0.782 in assay [7]; -0.327 in [9]; -0.0047 in assay [10]; 1.13 in assay [11]; -0.84 in assay [15]; -0.222 in assay [17]. Besides, the composite z-score in assay [18] was 1.93; in assay [19] it was 0.13; in assay [20], -0.0131. The z-score in [8] is -0.592 (inactive); in [12], 0.891 (inactive); in [13], 0.353 (inactive); in [14], 0.97 (inactive); in assay [16], 0.109 (inactive).
